Reference: PubChem BioAssay (NCATS)
Records with an inconclusive call do not appear. Where a call stands in place of a potency, no number is given. Unmarked numbers belong to inactive results. Activity calls are given as the source filed them. Calls follow the shape of the dose curve; as a rule, active = well fitted curve in the direction sought with a large enough effect; inconclusive = small, poorly fitted or top-dose-only effect, or another doubt; inactive = no such curve, though single readings can be large; an effect the other way counts as inactive or inconclusive.

Tests used:
[1] = qHTS of pediatric cancer cell lines to identify multiple opportunities for drug repurposing: Primary screen for NB-EBc1 cells (AID 1347095); conditions: NB-EBc1 neuroblastoma viability, CellTiter-Glo luminescence, 48 h; series mostly up to 46 µM; also: potency is read from the fitted curve at half-maximal effect
Summary of the method: (§1)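 Quantitative HTS format: each compound titrated (MIPE 11 points from 0.78 nM, NPC 8 points from 0.59 nM) onto cells plated 5 hours earlier. After 48 h at 37 degrees C, CellTiter-Glo luminescence was recorded.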

[2] = qHTS of pediatric cancer cell lines to identify multiple opportunities for drug repurposing: Primary screen for U-2 OS cells (AID 1347096); conditions: U-2 OS viability, CellTiter-Glo luminescence, 48 h; series mostly up to 46 µM; also: nearly all actives have a fitted effect of over 50% in size; also: potency is read from the fitted curve at half-maximal effect
Summary of the method: (§2)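 Cells (500-1,000/well) in growth media were settled 5 h at 37 degrees C, then given compounds for 48 h. Viability was read as CellTiter-Glo luminescence. Primary runs used MIPE at 11 points (0.78 nM-46 µM) and NPC at 8 points (0.59 nM-46 µM); follow-ups used 11 points.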

[3] = qHTS of pediatric cancer cell lines to identify multiple opportunities for drug repurposing: Primary screen for Saos-2 cells (AID 1347097); conditions: Saos-2 viability, CellTiter-Glo ATP luminescence, 48 h; series mostly up to 46 µM; also: nearly all actives have a fitted effect of over 40% in size; also: potency is read from the fitted curve at half-maximal effect
Summary of the method: as §1

[4] = qHTS of pediatric cancer cell lines to identify multiple opportunities for drug repurposing: Primary screen for SK-N-SH cells (AID 1347098); conditions: SK-N-SH viability, CellTiter-Glo luminescence, 48 h; series mostly up to 57 µM; also: nearly all actives have a fitted effect of over 65% in size; also: potency is read from the fitted curve at half-maximal effect
Summary of the method: (§3)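 Cells (500-1,000/well) rested 5 h, then received compounds for 48 h; metabolically active cells were measured by CellTiter-Glo luminescence. Final concentrations spanned up to 46 µM (MIPE, 11-point) or 0.59 nM-46 µM (NPC, 8-point) in primary screens, 11-point in follow-ups.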

[5] = qHTS of pediatric cancer cell lines to identify multiple opportunities for drug repurposing: Primary screen for NB1643 cells (AID 1347099); conditions: NB1643 neuroblastoma viability, CellTiter-Glo luminescence, 48 h; series mostly up to 46 µM; also: nearly all actives have a fitted effect of over 50% in size; also: potency is read from the fitted curve at half-maximal effect
Summary of the method: as §1

[6] = qHTS of pediatric cancer cell lines to identify multiple opportunities for drug repurposing: Primary screen for LAN-5 cells (AID 1347100); conditions: LAN-5 neuroblastoma viability, CellTiter-Glo luminescence, 48 h; series mostly up to 46 µM; also: potency is read from the fitted curve at half-maximal effect
Summary of the method: as §2

[7] = qHTS of pediatric cancer cell lines to identify multiple opportunities for drug repurposing: Primary screen for BT-12 cells (AID 1347101); conditions: BT-12 viability, CellTiter-Glo luminescence, 48 h; series mostly up to 57.3 µM; also: nearly all actives have a fitted effect of over 25% in size; also: potency is read from the fitted curve at half-maximal effect
Summary of the method: as §3

[8] = qHTS of pediatric cancer cell lines to identify multiple opportunities for drug repurposing: Primary screen for Rh18 cells (AID 1347102); conditions: Rh18 rhabdomyosarcoma viability, CellTiter-Glo luminescence, 48 h; series mostly up to 46 µM; also: nearly all actives have a fitted effect of over 65% in size; also: potency is read from the fitted curve at half-maximal effect
Summary of the method: as §2

[9] = qHTS of pediatric cancer cell lines to identify multiple opportunities for drug repurposing: Primary screen for OHS-50 cells (AID 1347103); conditions: OHS-50 osteosarcoma viability, CellTiter-Glo luminescence, 48 h; series mostly up to 57.3 µM; also: nearly all actives have a fitted effect of over 40% in size; also: potency is read from the fitted curve at half-maximal effect
Summary of the method: as §3

[10] = qHTS of pediatric cancer cell lines to identify multiple opportunities for drug repurposing: Primary screen for RD cells (AID 1347104); conditions: RD rhabdomyosarcoma viability, CellTiter-Glo luminescence, 48 h; series mostly up to 46 µM; also: nearly all actives have a fitted effect of over 55% in size; also: potency is read from the fitted curve at half-maximal effect
Summary of the method: as §1

[11] = qHTS of pediatric cancer cell lines to identify multiple opportunities for drug repurposing: Primary screen for MG 63 (6-TG R) cells (AID 1347105); conditions: MG 63 (6-TG R) viability, CellTiter-Glo, 48 h; series mostly up to 46 µM; also: nearly all actives have a fitted effect of over 50% in size; also: potency is read from the fitted curve at half-maximal effect
Summary of the method: as §1

[12] = qHTS of pediatric cancer cell lines to identify multiple opportunities for drug repurposing: Primary screen for control Hh wild type fibroblast cells (AID 1347106); conditions: Hh wild-type fibroblast viability, CellTiter-Glo luminescence, 48 h; series mostly up to 46 µM;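 also: a drop in luminescence marks cytotoxicity and a rise apparent proliferation; nearly all actives have a fitted effect of over 55% in size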
Summary of the method: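 Viability after 48 h compound treatment at 37C, 500-1,000 cells/well, read as ATP luminescence with CellTiter-Glo. Primary screens used 11-point (MIPE, 0.78 nM-46 µM) or 8-point (NPC, 0.59 nM-46 µM) final concentrations; follow-up screens used 11-point dilutions.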

[13] = qHTS of pediatric cancer cell lines to identify multiple opportunities for drug repurposing: Primary screen for Rh30 cells (AID 1347107); conditions: Rh30 rhabdomyosarcoma viability, CellTiter-Glo luminescence, 48 h; series mostly up to 46 µM; also: nearly all actives have a fitted effect of over 75% in size; also: potency is read from the fitted curve at half-maximal effect
Summary of the method: as §2

[14] = qHTS of pediatric cancer cell lines to identify multiple opportunities for drug repurposing: Primary screen for Rh41 cells (AID 1347108); conditions: Rh41 rhabdomyosarcoma viability, CellTiter-Glo luminescence, 48 h; series mostly up to 46 µM; also: nearly all actives have a fitted effect of over 70% in size; also: potency is read from the fitted curve at half-maximal effect
Summary of the method: as §1

[15] = qHTS of pediatric cancer cell lines to identify multiple opportunities for drug repurposing: Confirmatory screen for NB1643 cells (AID 1347109); conditions: NB1643 neuroblastoma cell viability; series mostly up to 45.9 µM; also: nearly all actives have a fitted effect of over 45% in size
Summary of the method: as §2

[16] = qHTS of pediatric cancer cell lines to identify multiple opportunities for drug repurposing: Confirmatory screen for A673 cells (AID 1347110); conditions: A673 Ewing sarcoma cell viability; series mostly up to 45.9 µM;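 also: cells exposed to compound for 48 h before the viability read; nearly all actives have a fitted effect of over 65% in size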
Summary of the method: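 A673 cells seeded at 500-1,000 cells/well, rested 5 h, then dosed; primary MIPE 11-point (0.78 nM to 46 µM), NPC (0.59 nM to 46 µM); confirmatory 11-point. CellTiter-Glo luminescence after 48 h.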

[17] = qHTS of pediatric cancer cell lines to identify multiple opportunities for drug repurposing: Confirmatory screen for BT-12 cells (AID 1347112); conditions: BT-12 rhabdoid tumor cells, viability; series mostly up to 45.9 µM; also: nearly all actives have a fitted effect of over 55% in size
Summary of the method: as §2

[18] = qHTS of pediatric cancer cell lines to identify multiple opportunities for drug repurposing: Confirmatory screen for DAOY cells (AID 1347114); conditions: DAOY medulloblastoma cells viability, cytotoxicity qHTS; series mostly up to 45.9 µM; also: nearly all actives have a fitted effect of over 65% in size
Summary of the method: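 Viability measured as metabolically active cells via CellTiter-Glo luminescence following 48 hours of compound exposure, 11-point dilutions in confirmatory testing. 500-1,000 cells/well plated 5 hours before dosing; controls were DMSO and 2.3 µM bortezomib.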

Row | SMILES | Potency [1] | Potency [2] | Potency [3] | Potency [4] | Potency [5] | Potency [6] | Potency [7] | Potency [8] | Potency [9] | Potency [10] | Potency [11] | Potency [12] | Potency [13] | Potency [14] | Potency [15] | Potency [16] | Potency [17] | Potency [18]
1 | CC(=O)OCC[N+](C)(C)C | inactive | inactive | inactive | inactive | inactive | inactive | inactive | inactive | inactive | inactive | inactive | inactive | inactive | inactive | – | – | – | –
2 | CCN(CC)CC(=O)OCC(=O)[C@@]1(O)CC[C@H]2[C@@H]3CCC4=CC(=O)CC[C@]4(C)[C@H]3[C@@H](O)C[C@@]21C | inactive | inactive | inactive | inactive | inactive | inactive | inactive | inactive | inactive | inactive | inactive | inactive | inactive | inactive | inactive | inactive | inactive | inactive
3 | CC(=O)O[C@@H]1CC2C3CCc4cc(OC(=O)c5ccccc5)ccc4C3CCC2(C)[C@H]1OC(C)=O (stereo partly specified) | inactive | inactive | inactive | inactive | inactive | inactive | inactive | inactive | inactive | inactive | inactive | inactive | inactive | inactive | – | – | – | –
4 | CN1Cc2cc(C(=O)N3CCC(C4CCNCC4)CC3)ccc2NC(CC(=O)O)C1=O (stereo unspecified) | inactive | inactive | inactive | inactive | inactive | inactive | inactive | inactive | inactive | inactive | inactive | inactive | inactive | inactive | – | – | – | –
5 | CCCCCC[C@@H](CCC)C(=O)O | inactive | inactive | inactive | inactive | inactive | inactive | inactive | inactive | inactive | inactive | inactive | inactive | inactive | inactive | – | – | – | –
6 | CC(=O)c1ccc(O)c(C(N)=O)c1 | inactive | inactive | inactive | inactive | inactive | inactive | inactive | inactive | inactive | inactive | inactive | inactive | inactive | inactive | – | – | – | –
7 | CCCCNc1ccc(C(=O)OCCN(CC)CC)cc1 | inactive | inactive | inactive | inactive | inactive | inactive | inactive | inactive | inactive | inactive | inactive | inactive | inactive | inactive | – | – | – | –
8 | Cc1ccc2c(Cl)cc(Cl)c(O)c2n1 | inactive | inactive | inactive | inactive | inactive | inactive | inactive | inactive | inactive | inactive | inactive | inactive | inactive | inactive | – | – | – | –
9 | CCCCOC(=O)CCCCCCCCC(=O)OCCCC | inactive | inactive | inactive | inactive | inactive | inactive | inactive | inactive | inactive | inactive | inactive | inactive | inactive | inactive | – | – | – | –
10 | CC(C)NCCCC1(C(N)=O)c2ccccc2-c2ccccc21 | inactive | inactive | inactive | inactive | inactive | inactive | inactive | inactive | inactive | inactive | inactive | inactive | inactive | inactive | – | – | – | –
11 | CCOC(=O)NNc1nncc2ccccc12 | inactive | inactive | inactive | inactive | inactive | inactive | inactive | inactive | inactive | inactive | inactive | inactive | inactive | inactive | – | – | – | –
12 | O=C(CCOCCOCCOCCOCCC(=O)Nc1c(I)cc(I)c(C(=O)O)c1I)Nc1c(I)cc(I)c(C(=O)O)c1I | inactive | inactive | inactive | inactive | inactive | inactive | inactive | inactive | inactive | inactive | inactive | inactive | inactive | inactive | – | – | – | –
13 | Cc1ncc(CO)c(CO)c1O | inactive | inactive | inactive | inactive | inactive | inactive | inactive | inactive | inactive | inactive | inactive | inactive | inactive | inactive | – | – | – | –
14 | CC(=O)N(c1onc(C)c1C)S(=O)(=O)c1ccc(N)cc1 | inactive | inactive | inactive | inactive | inactive | inactive | inactive | inactive | inactive | inactive | inactive | inactive | – | inactive | – | – | – | –
15 | N#Cc1cc(NC(=O)C(=O)O)c(Cl)c(NC(=O)C(=O)O)c1 | inactive | inactive | inactive | inactive | inactive | inactive | inactive | inactive | inactive | inactive | inactive | inactive | inactive | inactive | – | – | – | –
16 | Cc1cc2nc3ccc(=[N+](C)C)cc-3sc2cc1N | 10.6 µM (active) | 21.1 µM (active) | 2.99 µM (active) | 10.9 µM (active) | 5.96 µM (active) | 1.33 µM (active) | 15.5 µM (active) | 2.99 µM (active) | 3.89 µM (active) | 4.73 µM (active) | 13.3 µM (active) | inactive | 15 µM (active) | 5.96 µM (active) | – | – | – | –
17 | Cc1cnc(NS(=O)(=O)c2ccc(N)cc2)nc1 | inactive | inactive | inactive | inactive | inactive | inactive | inactive | inactive | inactive | inactive | inactive | inactive | inactive | inactive | – | – | – | –
